A selection: hits, their analogues and other compounds. The true share with any hit is near 4.3%.
FAS TE block: blocks the thioesterase domain of human fatty acid synthase; recombinant FAS-TE, OMFH fluorogenic substrate, fluorescence endpoint; inhibition, % at 15 µM; 360,000 compounds, 0.67% hits; AID 602261;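 active = compounds whose normalised, plate-corrected inhibition of enzyme fluorescence in the single-dose primary screen is 50% or more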;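 note: 0% = DMSO with enzyme and 100% = substrate without enzyme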
NR3A LBD binder: modulators (binders) of human NR3A ligand-binding domain. NR3A LBD differential scanning fluorimetry, Tm shift; 0% = protein alone, 100% = glycine-bound protein. Tm shift relative to glycine control, % at 25 µM. 340,000 compounds, 2.5% hits. AID 1259313;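 active = melting temperature shift of at least 10% of the positive control shift, at one fixed dose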
rCAG binder: r(CAG) repeat RNA binding; AID 651821; inhibition, % at 3 µM; TO-PRO-1 dye displacement fluorescence; 370,000 compounds, 1.3% hits;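 active = inhibition above the plate cutoff, the mean of all test compounds on that plate plus 3 SD, cut at about 35% in these data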;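 note: 0% = DMSO alone and 100% = 100 µM mitoxantrone as full dye displacement; higher means more dye released from RNA so lower well fluorescence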
NadD block: blocks S. aureus nicotinate mononucleotide adenylyltransferase; purified NadD enzyme, colorimetric absorbance read-out; inhibition, % at 20 µM; 360,000 compounds, 0.78% hits; in the data active = inhibition above about 26%
Numbers without * were called inactive; . = no result shown.

SMILES	FAS TE block	NR3A LBD binder	rCAG binder	NadD block
C[C@@H]1CN([C@H](C)CO)C(=O)c2cc(Br)cnc2O[C@H]1CN(C)C(=O)c1ccc(F)cc1	.	.	1.4	.
COCCNC(=O)c1cnn2c(C(F)F)cc(-c3ccc(C)cc3)nc12	-1.8	-2.5	-0.8	10.6
CCOC(=O)[C@@]12CN(C(=O)OC(C)(C)C)CC=C1N(Cc1ccc(OC)cc1)C(=O)[C@H]2CC(=O)N1CCC(c2ccccc2)CC1	.	.	2.3	.
O=C(CC1SC(=Nc2ccccc2)N(Cc2ccccn2)C1=O)Nc1ccc(Br)cc1 (centres undefined)	27.7	12.0*	8.9	19.2
O=C(CCN1C(=O)C2CC=C(Cl)CC2C1=O)Nc1ccccc1O (centres undefined)	-14.5	10.8*	5.5	-3.5
O=C(Nc1ccncc1)c1cncc(Br)c1	-8.0	10.5*	-2.9	-2.0
Cc1noc(NS(=O)(=O)c2ccc(NC(=O)c3ccc(F)cc3)cc2)c1C	-5.5	-0.8	7.6	0.0
CN(CC(=O)Nc1ccc(Cl)c(C(F)(F)F)c1)C(=O)c1cc(-c2ccncc2)nc2ccccc12	38.7	21.3*	3.7	3.2
CCOc1ccc(S(=O)(=O)Nc2cccc(-c3ccc(N4CCCCCC4)nn3)c2)cc1	44.6	-2.6	10.3	24.3
O=C(/C=C/c1cccs1)c1ccc(NC(=O)c2cccc(Br)c2)cc1	30.7	27.1*	26.4	0.5
CCOc1ccc(-n2c(=S)sc3c(=O)n(-c4ccc(F)cc4)c(SCC(=O)O)nc32)cc1	-2.9	14.9*	29.1	1.1
Cc1c(C(=O)N/N=C/c2cccnc2)sc(=S)n1C	-6.6	-7.5	7.5	3.3
CNC(=O)C[C@H]1CC[C@H]2[C@@H](COc3ccc(NC(=O)Nc4ccccc4)cc3C(=O)N2C)O1	.	.	2.9	.
C/C(=N\OCc1nc2ccccc2c(=O)n1/N=C/c1cc([N+](=O)[O-])ccc1O)c1ccccc1	14.6	4.7	61.5*	31.8*
CCSc1nnc(-c2ccccc2NC(=O)CC)c(=O)[nH]1	-8.4	2.8	-3.2	2.8
O=C(NCCCN1CCOCC1)c1ccc(N2CCOCC2)c([N+](=O)[O-])c1	-7.9	2.9	-1.1	-5.4
Clc1cccc(N/N=C/c2ccncc2)c1	5.4	19.6*	1.7	-1.8
Cc1cc(=O)nc2c3ccccc3n(CC(=O)NC(C)c3ccc4c(c3)OCCO4)n12 (centres undefined)	-2.9	13.4*	7.4	-4.6
CCc1nnc(NS(=O)(=O)c2ccc(NC(=O)/C=C/c3ccc(OC)cc3OC)cc2)s1	5.4	4.6	82.3*	24.8
CCOC(=O)c1c(C)oc2c1c(CN1CCN(C(=O)OCC)CC1)c(O)c1ccccc12	23.7	10.2*	10.9	10.5
N#CCSc1nnc(COc2cccc3ccccc23)n1-c1cccc(Cl)c1	23.2	-7.2	-0.6	-2.4
N#CC1=C(N)OC2=C(CC/C2=C\c2ccccc2)C1c1ccccc1 (centres undefined)	-82.4	-6.0	-3.4	33.0*
Cc1nc2c(C(=O)NCc3ccc4c(c3)OCO4)c[nH]n2c(=O)c1Cl	-0.1	-12.2	55.1*	18.0
Cc1[nH]n(-c2ccc([N+](=O)[O-])cc2)c(=O)c1C=NCC1CCCO1 (centres undefined)	5.1	-1.6	3.8	-7.6
COc1ccccc1NS(=O)(=O)c1cc(N)ccc1N1CCCCC1	15.1	32.8*	2.1	-2.5
SMILES	FAS TE block	NR3A LBD binder	rCAG binder	NadD block
O=C(c1ccoc1)N1CCC2(CC1)Oc1ccc(Cl)cc1C(=O)C21CC(c2ccc(Cl)cc2)=NO1 (centres undefined)	14.4	1.4	7.3	18.1
COC(=O)[C@H](C(C)C)N(CCCc1cn(Cc2ccc(C)cc2)nn1)S(=O)(=O)c1ccccc1Br	.	.	4.4	.
Fc1ccc(NC(=S)Nc2cccc(Cl)c2)cc1	0.7	12.6*	1.1	-5.2
Cc1cccc(Nc2nnc(SCC(=O)Nc3ncc(C(F)(F)F)cc3Cl)s2)c1C	33.0	-7.9	1.5	8.2
S=C1NC[C@H](Cc2ccccc2)N1CC1CCN(CCCC2CCCCC2)CC1	.	.	4.7	.
O=C(NN1C(=O)c2cc(Br)ccc2NC1c1ccccc1Cl)c1ccncc1 (centres undefined)	-0.3	2.7	7.1	1.6
COc1ccc(-c2cc3ccc(OC)cc3cn2)cc1	0.5	40.9*	1.7	-0.9
Fc1ccccc1-c1nc(NCc2ccco2)c2ccccc2n1	16.7	-5.8	-0.1	-1.2
COc1ccc(C(=O)/C=C/Nc2cccc(O)c2)cc1	-2.7	18.8*	10.4	5.0
Oc1c(Br)cc(Br)cc1CNc1ccc(F)cc1	25.9	10.8*	18.0	0.4
COc1cc(Cl)c(C)cc1NC(=O)c1ccc(NS(=O)(=O)c2ccc(F)c(F)c2)cc1	9.9	31.6*	4.4	13.8
